High-throughput results deposited in PubChem BioAssay by National Center for Advancing Translational Sciences (NCATS).
A selection: hits, their analogues and other compounds. The true share with any hit is near 21%.
Shiga inhibitor: inhibitors of Shiga toxin in Vero cells; Vero cells, Shiga toxin protein synthesis inhibition reporter; inhibition, % at 38.7 µM; actives 9.2% (n = 290,000); AID 2315; in the data active = inhibition mostly above about 28%, no sharp cut-off; inactive = mostly below about 43%; note: 0% is about no effect
Pf growth 96h: inhibits malaria parasite growth, 96 h; actives 6.9% (n = 320,000); AID 504834; P. falciparum luciferase reporter growth, 96 h; Potency, µM (doses to about 28.7 µM), for the others: top-dose activity change, negative = inhibition, usual class: inhibitors; note: potency is the fitted concentration of half-maximal effect; % is set by controls: 0 for no effect and ±100 for the full control effect
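Cell-based qHTS: luciferase-tagged P. falciparum in erythrocytes (2% hematocrit, 0.05% parasitemia final) incubated with compounds for 96 hours, 37 C, 5% CO2; luciferase detection reagent then added and luminescence measured.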
Cycloheximide cs: counter-screen for Shiga toxin inhibitors: cycloheximide protein synthesis inhibition. max response, %. actives 12% (n = 300,000). cell reporter, cycloheximide protein synthesis inhibition counterscreen. AID 2314; in the data active = max response mostly above about 13%, no sharp cut-off; inactive = mostly below about 14%; note: read at 38.3 µM for the half of the compounds with a filed dose; 0% is about no effect
Pf growth 48h: inhibits P. falciparum growth in the first generation, 48 h | actives 5.9% (n = 310,000) | P. falciparum luciferase growth in erythrocytes, 48 h | AID 504832 | Potency, µM (top dose mostly 28.7 µM), for inactives: at the top dose activity change, negative = inhibition, hits mostly inhibitors; note: potency is the fitted concentration of half-maximal effect; % is set by controls: 0 for no effect and ±100 for the full control effect
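Luciferase-expressing parasites in RBCs, 2% Hct / 0.1% parasitemia final; RPMI 1640 + 0.5% Albumax; 37 C, 5% CO2, one generation; luminescence read-out, lower signal = inhibition.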
Sm TGR block: blocks Schistosoma mansoni thioredoxin glutathione reductase. Q962Y6. purified TGR, DTNB reduction, TNB absorbance 405 nm. Potency, µM (titrated, usually from 114 µM), for the others: top-dose activity change, negative = inhibition, hits mostly inhibitors. actives 3% (n = 360,000); note: potency is the fitted concentration of half-maximal effect; % is set by controls: 0 for no effect and ±100 for the full control effect; nearly all actives have a fitted effect of over 60% in size
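TGR 20 nM + NADPH 100 uM (dispensed conc.), cpd preinc 15 min RT; start with NADPH (500 uM addition) then DTNB (15 mM addition). Kinetic TNB absorbance, 405 nm filter. Four-parameter Hill fit across titration.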
NS1 function inh: inhibitors of influenza NS1 protein function. Potency, µM (top dose mostly 46.1 µM), for the others: top-dose activity, positive = more growth. actives 0.4% (n = 270,000); calls by dose curve; note: potency is the fitted concentration of half-maximal effect; actives are rising curves; nearly all actives have a fitted effect of over 50% in size
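In this qHTS, NS1 from influenza A is expressed in budding yeast, where it slows growth. Cells are switched from glucose to 2% galactose medium (pH 6.0, -URA), treated with compound, and growth recovery is read at OD600.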
* hit, by the source's call; ? = inconclusive; · = no result shown; + = active, no number; [ ] = remark or other dose. Unless noted, calls come from the whole dose curve; as a rule, active = well fitted curve in the direction sought with a large enough effect; inconclusive = small, poorly fitted or top-dose-only effect, or another doubt; inactive = no such curve, though single readings can be large; an effect the other way counts as inactive or inconclusive.

SMILES	Shiga inhibitor	Pf growth 96h	Cycloheximide cs	Pf growth 48h	Sm TGR block	NS1 function inh
O=C(CCS(=O)(=O)c1cc(Br)cc2c1N(C(=O)C1CC1)CC2)N1CCN(c2cccc(Cl)c2)CC1	·	·	·	·	-8%	·
O=C(COc1ccccc1)Nc1nccs1	53*	?	30*	410%	-1%	0%
Cc1ccc2c(CC(=O)N3CCc4ccccc43)coc2c1	100*	-11%	23*	81%	-12%	-2%
O=C1Cn2c(nc3ccccc32)N1c1cccc(C(F)(F)F)c1	-7	-18%	-2	·	-1%	-7%
C/C(=N\NC(=S)NCCc1ccccc1)c1cccs1	24	-2%	17*	?	4%	-22%
CCOc1ccc(-c2nc(CSCC(=O)NC3CCCc4ccccc43)c(C)o2)cc1 (stereo not given)	13	13µM*	6	·	-9%	9%
Cc1cc(C)cc(-n2c(C)cc(C(=O)C(=O)Nc3nnc(C)s3)c2C)c1	·	·	·	·	3%	·
c1ccc2cc(CNCc3cccc4ccccc34)ccc2c1	35	?	-1	2%	21%	-8%
COc1ccc(NC(=O)CN(C)CC(=O)c2[nH]c(C)c(C(C)=O)c2C)cc1	·	1%	·	?	?	·
CCCCn1c(-c2cccnc2)n[nH]c1=S	-4	2.6µM*	-4	-1%	-8%	4%
Nc1nc(SCC(=O)Nc2ccc3c(c2)CCC3)n[nH]1	19	12%	8	11%	-8%	12%
O=C(NCc1csc(-c2cccs2)n1)C1CCC1	48*	160%	38*	99%	1%	-2%
Cc1cc(-c2csc(NC(=O)c3ccc(C#N)cc3)n2)c(C)n1Cc1ccccc1	-4	-17%	-1	-8%	-10%	17%
CCCC(C(=O)NCc1cccc(Cl)c1)N1Cc2ccccc2C1=O (stereo not given)	·	·	·	·	0%	·
Cc1ccc2c(COn3nnc4ccc(S(=O)(=O)N(C)C)cc43)cc(=O)oc2c1C	-6	10µM*	-2	4%	-5%	-1%
CCOc1ccccc1Nc1nnc(SCC(=O)N2CCCC2)s1	1	?	0	0%	-10%	-7%
CCCCCn1c(=O)[nH]c2cc(C(=O)Nc3cc(OC)cc(OC)c3)ccc2c1=O	·	·	·	·	-1%	·
COc1ccc(C)c2sc(NC(=O)c3ccc(S(=O)(=O)N4CCOCC4)cc3)nc12	·	·	·	·	1%	·
CSCCC(NC(=O)OCc1ccccc1)C(=O)NCc1cccnc1 (stereo not given)	-3	27%	10	25%	-25%	-1%
O=C(Nc1ccccc1)Oc1ccc[nH]c1=O	16	42%	21*	16%	50µM*	-3%
Cc1cc(-c2nnc(CCC(=O)NC(C)c3cccc4ccccc34)o2)no1 (stereo not given)	15	12µM*	6	-17%	-8%[57.1 µM]	1%
CC1CCCCN1C(=O)C1CCN(c2nc(-c3ccccc3)nc3c2CCC3)CC1 (stereo not given)	5	?	4	7.4µM*	2%	-1%
Cc1cc(Nc2ccccc2)n(-c2ccc(C(=O)O)cc2)n1	-10	26%	-1	-3%	-13%	·
CN(C)c1ccc(C(CNC(=O)COc2ccc(Cl)cc2)N2CCCC2)cc1 (stereo not given)	3	6.6µM*	-1	-18%	-17%	-1%
CCN(CC)CCN(Cc1cc2cc(C)cc(C)c2[nH]c1=O)C(=S)NCc1ccco1	-9	7%	-3	?	-23%	11%
SMILES	Shiga inhibitor	Pf growth 96h	Cycloheximide cs	Pf growth 48h	Sm TGR block	NS1 function inh
COc1cccc(-n2cnc3sc(C)c(C)c3c2=O)c1	+	33%	29*	5%	2%	-15%
CCc1nn(CC(=O)NCCN(CC(C)C)CC(C)C)c(=O)c2cc3sc(C)cc3n12	·	·	·	·	4%	·
CCC(C(=O)Nc1cc(Cl)ccc1OC)n1nc(-c2ccccc2)ccc1=O (stereo not given)	·	·	·	·	-3%	·
Oc1ccc2c(c1)[C@@]13CCCCC1[C@@H](C2)N(CC1CCC1)CC3 (stereo not given in full)	-8	·	-7	·	·	·
O=C(c1cc(-c2cccs2)on1)N1CCc2ccccc2C1	47*	2%	18	?	0%	-36%
C=CCOC(=O)C1=C(C)NC(SCC(=O)N(CC)CC)=C(C#N)C1c1ccco1 (stereo not given)	-11	·	2	13µM*	-21%	-13%
O=C(Nc1ccnn1C1CCN(C(=O)c2cccc(Cl)c2)CC1)C1CC1	-3	-23%	24	-6%	-5%	-4%
Nc1c(C(=O)N/N=C/c2cccnc2)oc2nc(-c3ccco3)cc(-c3ccco3)c12	13	?	-2	?	13µM*	4%
Cc1c2cnn(-c3ccccc3)c(=O)c2c(C)n1CCCC(=O)Nc1cc(F)ccc1F	·	·	·	·	-2%	·
COc1ccc(-c2noc(-c3ccc(NCCc4ccccc4)c([N+](=O)[O-])c3)n2)cc1	·	·	·	·	2%	·
CCOC(=O)c1sc(NC(=O)c2cccs2)nc1C	70*	484%	17*	280%	17%	-5%
COc1cccc(C(=O)/C=C/Nc2ccc(S(=O)(=O)Nc3cc(OC)nc(OC)n3)cc2)c1	69*	20%	34*	0%	4%	1%
CCC(=O)N1CCc2cc(S(=O)(=O)NC(CC(C)C)C(=O)NCc3cccc(OC)c3)ccc21 (stereo not given)	·	·	·	·	2%	·
Cc1cc(C)c(NC(=O)Nc2ccccc2)c(Cl)c1	23	26%	7	9%	-1%	14%
Cc1ccc(CNC(=O)CSc2cc(C)[nH]c(=O)n2)cc1	·	·	·	·	-4%	·
Cc1ccc(-c2cc(C(=O)NCc3ccccn3)c3ccccc3n2)cc1	45	-5%	30*	?	3%	-9%
CCOc1cc(C=O)cc(Br)c1OCC(N)=O	-4	?	-8	-37%[1.15 µM]	-1%	-3%
N#Cc1ccccc1S(=O)(=O)N1CCN(CC(=O)NCC2(N3CCOCC3)CCCCC2)CC1	·	10µM*	·	?	-18%	·
O=C(c1cccc(Cl)c1)N1CCC(=O)N(C(COCc2cccc(Cl)c2)Cc2ccccc2)CC1 (stereo not given)	-11	13µM*	-4	?	-17%	17%
Cc1cccc(N2C(=O)C(Oc3ccc(Cl)cc3Cl)C2C(=O)O)c1C (stereo not given)	19	10µM*	-7	9%	-17%	3%
CNc1cc(-n2nc(C)cc2-c2ccccc2)ncn1	-7	-12%	2	·	-2%[11.4 µM]	2%
CCN(CC)CCCNc1oc(/C=C/c2ccc(OC)c(OC)c2)nc1C#N	·	·	·	·	0%	·
